Assay results: PubChem BioAssay AID1851 (National Center for Advancing Translational Sciences (NCATS), 2009)
In all, about 16,000 compounds went through this assay and about 5,700 (36%) were called active. Roughly 24% stayed inconclusive and do not appear here. Calls follow the shape of the dose curve; as a rule, active = well fitted curve in the direction sought with a large enough effect; inconclusive = small, poorly fitted or top-dose-only effect, or effect the other way; inactive = no such curve, though single readings can be large or run the other way. The list shows a part of the results.

target: Cytochrome P450 1A2 (Homo sapiens) (UniProt P05177); experiment: Cytochrome panel assay with activity outcomes; settings: recombinant CYP, pro-luciferin dealkylation, luminescence, p450-cyp1a2; series mostly up to 57.1 µM; activity, negative = inhibition: at the top concentration
Sequence (P05177 whole entry, looked up): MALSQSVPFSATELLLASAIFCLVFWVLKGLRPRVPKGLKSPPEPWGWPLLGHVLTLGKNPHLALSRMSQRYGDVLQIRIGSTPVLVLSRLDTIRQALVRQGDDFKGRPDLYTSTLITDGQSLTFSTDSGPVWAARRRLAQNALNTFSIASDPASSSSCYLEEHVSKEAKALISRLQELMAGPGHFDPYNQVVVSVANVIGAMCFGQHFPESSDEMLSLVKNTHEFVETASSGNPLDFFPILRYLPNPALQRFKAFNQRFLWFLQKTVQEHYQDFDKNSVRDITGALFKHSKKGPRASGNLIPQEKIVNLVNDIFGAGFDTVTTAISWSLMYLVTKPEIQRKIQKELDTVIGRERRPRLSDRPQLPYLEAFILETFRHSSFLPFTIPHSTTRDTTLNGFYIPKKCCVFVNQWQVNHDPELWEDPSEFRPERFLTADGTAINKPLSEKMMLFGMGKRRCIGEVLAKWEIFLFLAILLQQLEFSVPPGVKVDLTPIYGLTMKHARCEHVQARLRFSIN
% is scaled to controls: 0 for no effect and ±100 for the full control effect.

SMILES	activity, negative = inhibition	AC50
C[C@H](C(=O)c1ccccc1)[C@@H](c1ccccc1)N1CCOCC1	-14.9% [at 11.4 µM] (inactive)	
CN1C(=C2C(=O)OC(C)(C)OC2=O)Sc2ccccc21		11200 nM (active)
CO[C@H]1COC(=O)[C@H](C)NC(=O)C/C=C\[C@@H](C)[C@H](OC)COC(=O)[C@@H](OCc2ccccc2)/C=C\[C@@H]1C	-11.8% [at 11.4 µM] (inactive)	
Nc1c(C(=O)NCc2ccccc2)sc2nc3c(cc12)C(=O)CCC3		20000 nM (active)
Cc1cnc(CNc2nc(-c3ccccc3C(F)(F)F)nc3ccccc23)cn1		12600 nM (active)
CC1(C)OCC([C@H](O)C2=CCCCC2=O)CO1	-1.5% [at 11.4 µM] (inactive)	
O=C(COc1ccccc1)Nc1ccc(-c2nnc(-c3ccco3)o2)cc1	7.06% (inactive)	
Cc1cnc(CNc2ncnc3ccc(-c4ccccc4C(F)(F)F)cc23)cn1		12600 nM (active)
CC12CCC(C(=O)Nc3ncc([N+](=O)[O-])s3)(OC1=O)C2(C)C (stereo not given)	0.774% (inactive)	
CN(C)Cc1ccccc1-c1nc(N(C)C)c2ccccc2n1		1260 nM (active)
COCC(=O)N1CCC2(CC1)CCN(C(=O)Nc1cccc(C#N)c1)CC2	-10.7% (inactive)	
CCOc1cc(C)c(S(=O)(=O)Nc2ccc3cn[nH]c3c2)cc1C		178 nM (active)
C[C@@H]1C(=O)N(C)C(=O)c2nc[nH]c21	-19.5% (inactive)	
N[C@@H](CSCc1ccccc1)C(=O)O	-9.6% [at 11.4 µM] (inactive)	
CC(=C/c1ccccc1)/C=N/n1cnnc1		2000 nM (active)
Fc1nc(N2CCCC2)c(F)c(Oc2ccccc2Oc2c(F)c(F)nc(N3CCCC3)c2F)c1F	-26.3% (inactive)	
Cc1ccc(C(=O)Nc2nc3ccccc3n3nnnc23)cc1		2510 nM (active)
N#CCCn1c(=O)c(-c2ccc(Cl)cc2)nc2cnc(Oc3cccc(Cl)c3)nc21	-14.7% (inactive)	
O=C(Nc1cccc(-c2cn3cccnc3n2)c1)c1ccco1		31.6 nM (active)
COC(=O)[C@@]1(Cc2ccc(OC)cc2)[C@@H]2[C@@H](CC(=O)[C@H]2CC(=O)C(=O)N2CCCC2)CN1C(=O)c1ccccc1	-20.3% (inactive)	
O=c1onc2n1-c1cc(Br)ccc1OC2		794 nM (active)
Cc1ccc(OCC(=O)Nn2cnc3ccccc32)cc1		6310 nM (active)
COc1ccc2cc(C(=O)Nc3ccc(F)cc3)sc(=O)c2c1OC		1120 nM (active)
C=CCOC(=O)/C(=C\c1cccc2ccccc12)NC(=O)c1ccccc1		7080 nM (active)
Cc1ccc(S(=O)(=O)Nc2nc3ccccc3nc2N2CCc3ccccc3C2)cc1		22400 nM (active)
